# Assay results: PubChem BioAssay (NCATS)
# Calls of active or inactive are those of the source. The call rests on the fitted dose curve; in most records, active means well fitted curve in the direction sought with a large enough effect; inconclusive means small, poorly fitted or top-dose-only effect, or another doubt; inactive means no such curve, though single readings can be large or run the other way.
# Target: alpha-glucosidase (Oryza sativa, rice) (UniProt Q653V4)
# Assay: Counterscreen for Glucocerebrosidase Inhibitors: qHTS Assay for Rice alpha-Glucosidase at pH 5.0 (AID 997);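 further: 0% = full activity with enzyme and -100% = basal without enzyme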
# Details: rice alpha-glucosidase enzyme activity; series mostly up to 76.9 µM; activity change, negative = inhibition: at the top concentration
# Procedure, shortened: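 Endpoint fluorogenic assay at pH 5.0: compounds (0.7 nM to 77 uM) titrated against 4 nM rice enzyme and 400 uM 4-MU-alpha-glucoside for 20 min at room temperature; NaOH/glycine stop, read ex 365/em 440 nm, Hill-fitted AC50.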
SMILES,"activity change, negative = inhibition",outcome
O=C1NC(O)=NC1(c1ccccc1)c1ccccc1,-1.24% (inactive),
O=c1[nH]c2ccccc2n1CCCN1CCN(C(c2ccccc2)c2ccccc2)CC1,-4.42% (inactive),
COc1cc(OC)c(/C=C2/C(=O)Nc3ccccc32)c(OC)c1,-0.211% (inactive),
N#C/C(=C\c1c[nH]c2ccccc12)C(=O)c1ccc(O)c(O)c1,1.18% (inactive),
CC(C)(C=O)Cc1cc(C(C)(C)C)c(O)c(C(C)(C)C)c1,-4.88% (inactive),
COc1ccccc1N1CCN(CCCCNS(=O)(=O)c2cccc3c(N(C)C)cccc23)CC1,-8.95% (inactive),
NC[C@@H]1O[C@H](C23CC4CC(CC(C4)C2)C3)Cc2c1ccc(O)c2O,1.6% (inactive),
CN1[C@@H]2CC[C@H]1CC(OC(c1ccccc1)c1ccccc1)C2 (stereo not given in full),-6.12% (inactive),
O=Nc1ccc2oc(=O)ccc2c1,-3.71% (inactive),
Brc1c(Br)c(Br)c2n[nH]nc2c1Br,-0.559% (inactive),
CN=c1nc(-c2ccccc2)n(-c2ccccc2)s1,-2.7% (inactive),
CN1CCc2ccccc2Cc2[nH]c3ccccc3c2CC1,-0.982% (inactive),
Cn1cc(C2=C(c3ccc(Cl)cc3Cl)C(=O)NC2=O)c2ccccc21,-4.82% (inactive),
COC1=C(OC)C(=O)c2ccccc2C1=O,-3.39% (inactive),
Cc1ccc(O)c(N=Nc2ccccc2)n1,-4.78% (inactive),
C=C[C@H]1CN2CC[C@@H]1C[C@@H]2[C@@H](O)c1ccnc2ccc(OC)cc12,,inactive
COc1ccccc1CNCCCCCCNCCCCCCCCNCCCCCCNCc1ccccc1OC,-12.8% (inactive),
CC(C)Cc1ccc([C@H](C)C(=O)O)cc1,-5.31% (inactive),
CN(C)c1nc2c(Br)c(Br)c(Br)c(Br)c2[nH]1,-2.93% (inactive),
C[N+]1(C)CCC(OC(=O)C(c2ccccc2)c2ccccc2)CC1,7.06% (inactive),
